# UHRF1 binding: UHRF1 methyl-DNA binding inhibition | Q96T88 | UHRF1 binding to methylated oligo, TR-FRET | inhibition, % at 4.4 µM | 370,000 tested, 0.75% active | AID 687016; in the data active = inhibition above about 21%;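 also: UHRF1 SRA domain binding a hemimethylated CpG hairpin DNA probe; 0% = median of test compound wells and 100% = reference inhibitor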
# PLCb3 inh: inhibitors of human phospholipase C beta3; Q01970; Purified PLC-beta3, fluorogenic substrate, fluorescence; inhibition, % at 12.2 µM; 370,000 tested, 0.18% active; in the data active = inhibition above about 11%;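 also: 0% = median of compound wells on plate and 100% = full blocker control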
# PLCg1 inh: PLC-gamma1 (human) inhibition, primary screen; AID 720700; 370,000 tested, 0.84% active; P19174; inhibition, % at 12.2 µM; purified PLC-gamma1, fluorogenic substrate, fluorescence; in the data active = inhibition above about 9.5%
# LEDGF integ inh: blocks HIV-1 LEDGF/p75-dependent DNA integration | TR-FRET IN-LEDGF/p75 DNA integration, Eu/Cy5 | inhibition, % at 3.7 µM | 370,000 tested, 0.64% active | AID 743269;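 active = inhibition above the screen-wide mean plus 3 SD, cut at about 13% in these data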;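 also: signal is the Cy5 over europium emission ratio at 671 and 618 nm; 0% = plate median of compound wells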
# MBD2 inh: inhibitors of human MBD2 binding to methylated oligonucleotide; TR-FRET; inhibition, % at 4.4 µM; 370,000 tested, 0.31% active; in the data active = inhibition above about 13%
# An asterisk follows results filed as active; i = inactive. Sampled rows, rich in hits. Any-hit rate of the full collection: about 2.4%.
SMILES,UHRF1 binding,PLCb3 inh,PLCg1 inh,LEDGF integ inh,MBD2 inh
COc1c2c(cc3ccc(=O)oc13)CCO2,49*,i,i,4,-5
Cc1cc(C2C(C#N)=C(N)OC3=C2C(=O)CCC3)c(C)s1 (stereo not drawn),-1,-2,-2,-1,-2
O=C(/C=C/c1ccccc1)OCC(=O)N1CCN(c2ccccc2)CC1,1,0,-1,4,0
CCCSc1nc2cc(C)c(C)cc2n1CC(O)CO (stereo not drawn),2,-1,1,-4,0
O=C(N/N=C/c1ccc(F)cc1)c1ccc(Br)cc1,4,-1,2,4,-1
O=C(c1nc2ccccn2c1CNCCCn1cccn1)N1CCCC1,24*,-4,-1,2,7
CCCOc1ccc(Cn2c(=O)oc3ccc(C)cc32)cc1OC,1,13*,6,2,-8
C[C@@H](OC(=O)N1CCCCC1)[C@H]1O[C@]2(C)CCCC[C@H]1O2,8,7,11*,0,2
COc1ccc([C@H]2OC(=O)C[C@H]2C(=O)N2CCCC2)cc1OC,0,1,1,0,1
CC1(C(O)(C#CC[N+]2(C)CCCCC2)c2ccccc2)CCCC1 (stereo not drawn),4,0,0,-1,5
CC(C)(C)N(Cc1cn(CC2CCCCC2)nn1)S(=O)(=O)c1ccccc1Br,19,3,1,0,11
COc1ccc(C[N+]2=C(N)NC3=C4CCCCC4n4c(=O)n(-c5ccccc5)c(=O)n4C3C2)c(OC)c1 (stereo not drawn),0,-7,-5,0,3
COC(=O)COc1coc(CN2CCN(c3cccc(Cl)c3)CC2)cc1=O,21*,-5,0,7,5
O=C(CN(Cc1ccccc1)S(=O)(=O)c1ccc(S(=O)(=O)N2CCOCC2)cc1)Nc1ccccc1,2,-1,-1,-1,4
Cc1ccc(-c2nnc(SCC(=O)Nc3ccc(OCc4ccccc4)cc3)n2-c2ccc(Cl)cc2)cc1,0,2,1,1,-2
COc1ccc(N2CCN(c3ccc4nnc(CCC(=O)Nc5ccc(C)cc5)n4n3)CC2)cc1,21*,0,-1,0,4
COc1ccccc1NS(=O)(=O)c1cccc(NC(=O)c2sc3ccccc3c2Cl)c1,26*,-6,-1,-2,-1
O=C(CSc1nc2ccccc2nc1N1CCOCC1)NCc1ccc(Cl)cc1Cl,0,0,-2,-1,0
CC1(C)CC(=O)C=C(NC2CCCCC2)C1,2,2,-1,3,0
CC(C)(C)c1ccc(-c2nnc(SCC(=O)Nc3cccc4ccccc34)n2Cc2ccco2)cc1,-1,2,5,4,-3
Cc1cc(NC(=O)c2ccccc2F)nc2c1c(=O)oc1ccccc12,22*,-2,-2,1,1
S=C(Nc1ccccc1Cl)N(Cc1ccccc1)Cc1cccnc1,1,-4,0,2,-7
CCOc1ccc(N(CC(=O)Nc2ccc3c(c2)OCCO3)S(=O)(=O)c2c(C)noc2C)cc1,-1,3,4,8,-2
COc1ccc(S(=O)(=O)n2cccc2)cc1,23*,-8,-1,-5,-1
c1ccc(-c2noc(C3CCC3)n2)nc1,25*,-7,0,1,11
SMILES,UHRF1 binding,PLCb3 inh,PLCg1 inh,LEDGF integ inh,MBD2 inh
CO[C@@H]1CN(C)C(=O)c2ccc(NC(=O)c3ccccc3F)cc2OC[C@@H](C)N(CC2CCOCC2)C[C@@H]1C,4,11*,3,3,-4
Cc1n[nH]c(C)c1CCNC(=O)C1CCC(=O)N(CCc2cccc(F)c2)C1 (stereo not drawn),22*,-13,0,-2,3
COc1ccc(CCNC(=O)c2cc(-c3ccc(Cl)c(Cl)c3)oc2C)cc1,22*,6,4,5,9
COc1ccc(OC)c(C(=O)c2c(C)oc3cc([N+](=O)[O-])c(O)c([N+](=O)[O-])c23)c1,-7,-3,5,-2,-17
Cc1ccc(CN2CCCCC(NC(=O)c3ccc(F)cc3)C2=O)cc1 (stereo not drawn),2,-3,0,-1,1
COC(=O)[C@@]12CCCCC3=C1N(CCC3)C(=O)[C@H]2CC(=O)NCc1cccc(C(F)(F)F)c1,1,3,2,3,0
O=C(c1ccc(F)cc1)C1CCN(C(=O)c2ccncc2)CC1,80*,1,1,0,-6
C/C(=N/NC(=O)c1nnn(-c2nonc2N)c1CSc1ccc(C)cc1)c1ccncc1,-2,4,0,-3,2
Cc1ccc(-n2cc(CN3CCNC(=O)CC3)c(-c3ccc(F)cc3)n2)cc1,-3,-7,5,4,-6
CN(CCc1ccccc1)C(=O)c1cccc(NC(=O)Cc2cccc(NC(=O)C3CCN(C(=O)C4CC4)CC3)c2)c1,96*,0,0,0,0
CCCCn1nc(NC(=O)CC)c2cc3cc(OC)ccc3nc21,22*,i,-453,-2,11
O=C(Nc1ccc(Cl)cc1)N1CCN(Cc2nc3ccccc3c(=O)[nH]2)CC1,3,2,-1,-1,1
CCCc1nc2ccc(C(=O)OC)cn2c1Cc1ccccc1C(F)(F)F,25*,-53,-35,2,11
O=C(CSc1nnc(-c2ccco2)o1)c1ccccc1,0,-3,-1,3,-3
Cc1ccc(CCNS(=O)(=O)c2c(C)nc3sccn3c2=O)cc1,23*,-4,-2,9,5
CCOC(=O)[C@]12CCCCC/C=C\1N(Cc1ccc(OC)cc1)C(=O)[C@H]2CC(=O)NCC1CCCCC1,4,2,3,-3,0
O=C(/C(=C(\[O-])c1ccccc1)[n+]1ccc2ccccc2c1)c1ccc(Cl)cc1,25*,-11,-8,0,2
Cc1noc(C)c1S(=O)(=O)NCc1ccc(CN(C)C)cc1,33*,0,-3,0,3
O=C(NC1CCCCN(Cc2ccc(Cl)cc2)C1=O)C1C2CC3CC(C2)CC1C3 (stereo not drawn),2,0,-1,0,1
COc1cc(C(=O)Oc2c(OC)cc(C(=S)N3CCOCC3)cc2OC)cc(OC)c1OC,24*,-3,-2,-3,2
COc1cc(O)c(C(CC(=O)N2CC(C)OC(C)C2)c2ccc3c(c2)OCO3)c(OC)c1 (stereo not drawn),-1,0,0,-2,0
